High-throughput results as filed in PubChem.
Only some compounds are listed: those with a hit (about 11% of all), similar ones and a draw of the others.
PNC assembly inh = perinucleolar compartment assembly inhibition; PC3M PTB-GFP, PNC prevalence imaging, 16 h; hits give low values; activity change (PNC), negative = inhibition, % at 10 µM; 140,000 compounds, 3.1% hits; AID 2417;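 active = readout at or below -70, meaning at least 70% loss of cells showing the perinucleolar compartment, a nuclear body marking cancer cells; inconclusive = readout between -30 and a set limit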;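 note: plate controls were DMSO wells for no effect and camptothecin positive control wells for full effect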
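Compounds are pinned in duplicate onto adhered PC3M cells stably expressing GFP-tagged PTB and incubated 16 h at 37 C. Cells are then fixed, nuclei stained with Hoechst, and PNC-positive cells counted.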
HPGD inh = inhibitors of human 15-hydroxyprostaglandin dehydrogenase (HPGD). P15428. purified HPGD, NADH fluorescence kinetic, PGE2 substrate. Potency, µM, inactives show at the highest dose activity change, negative = inhibition, usual class: inhibitors. 150,000 compounds, 4.3% hits. AID 894; note: potency is the fitted concentration of half-maximal effect
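NADH formation kinetics: reaction with 30 uM PGE2 and 1 mM NAD+ (final), 20 nM enzyme, Tris-HCl pH 8 with Tween 20, after 15 min compound preincubation at room temperature. Fluorescence change, last versus first of five reads.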
ALDH1A1 block = ALDH1A1 (human) enzyme inhibition. Potency, µM (highest dose often 75.3 µM), for the others: at the top dose activity, negative = inhibition, usual class: inhibitors. P00352. Purified ALDH1A1, NADH fluorescence, propionaldehyde substrate. 220,000 compounds, 7.3% hits;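 note: potency is the fitted concentration of half-maximal effect; plate controls were no enzyme wells and a reference inhibitor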
Target sequence (P00352 whole entry, looked up): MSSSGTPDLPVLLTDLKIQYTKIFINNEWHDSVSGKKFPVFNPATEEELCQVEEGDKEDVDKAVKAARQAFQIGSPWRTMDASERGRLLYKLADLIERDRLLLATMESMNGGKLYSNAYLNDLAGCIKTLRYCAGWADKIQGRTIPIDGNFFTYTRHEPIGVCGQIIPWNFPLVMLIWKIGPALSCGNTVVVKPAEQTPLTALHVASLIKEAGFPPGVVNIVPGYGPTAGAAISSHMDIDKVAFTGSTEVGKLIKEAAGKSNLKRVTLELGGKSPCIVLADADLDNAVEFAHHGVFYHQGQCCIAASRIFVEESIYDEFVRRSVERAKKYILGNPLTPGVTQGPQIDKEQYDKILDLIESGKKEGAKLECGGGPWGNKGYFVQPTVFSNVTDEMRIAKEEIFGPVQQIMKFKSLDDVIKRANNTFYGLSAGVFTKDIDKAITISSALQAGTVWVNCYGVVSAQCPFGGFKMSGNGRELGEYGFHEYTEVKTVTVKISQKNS
Active calls of the source: *; ? = inconclusive; . = not tested or not shown; [ ] = remark or other dose. Unless noted, calls come from the whole dose curve; as a rule, active = well fitted inhibition curve with a large enough effect (not every such curve was filed as active); inconclusive = small, poorly fitted or top-dose-only effect, or another doubt; inactive = no such curve, though single readings can be large or run the other way. Unless noted, % is set by controls: 0 for no effect and ±100 for the full control effect.

SMILES	PNC assembly inh	HPGD inh	ALDH1A1 block
COc1ccc(CN2CCN(C(=O)C3CCC(CNS(=O)(=O)c4ccccc4)CC3)CC2)c(OC)c1OC (stereo unspecified)	.	.	14µM*
Cc1nn(C)cc1C1C2=C(CC(C)(C)CC2=O)OC2=C1C(=O)CC(C)(C)C2	-8	-7%	-9%
CCCCCCN(C(=O)CCCCCN1C(=O)NC(c2ccc(-c3ccccc3)cc2)C(C(=O)OCc2ccccc2)=C1C)C(C(=O)NCCCC)c1ccc(OCC(=O)O)c(C(=O)O)c1 (stereo unspecified)	.	-10%	-13%
O=C(c1ccco1)N(CCC(c1ccccc1)c1ccco1)Cc1ccc(F)cc1 (stereo unspecified)	-14	-9%	14µM*
CC(C)Sc1nnc([C@H](Cc2c[nH]c3ccccc23)NC(=O)OC(C)(C)C)o1	-15	-8%	-14%
Cc1cc2ncn(C(=O)c3c(-c4ccccc4Cl)noc3C)c2cc1C	?	2%	?
CCc1cc(-c2n[nH]c(C)c2-c2ccc3c(c2)OCCO3)c(O)cc1O	.	-14%	-15%
CC(C)NC(C(=O)Nc1cc(Cl)cc(Cl)c1)c1ccccc1 (stereo unspecified)	5	-17%	11µM*
CNC[C@@H](SC)c1ccc(O)c(O)c1	.	2%	9%[13.5 µM]
Cc1ccc(C)c(CSc2nnc(-c3cccnc3)o2)c1	26	25µM*	?
COc1cccc2cc(C(N)=O)/c(=N/NC(=O)COc3ccc(Cl)cc3)oc12	-10	-4%	4%
C/C(=N\NC(=O)c1ccc(-c2ccccc2)cc1)c1cccc(N)c1	.	.	22µM*
O=C(C1=C[C@@H](c2ccccc2)C[C@@H](OCc2ccc(CO)cc2)O1)N1CCCCCCC1	.	.	25µM*
CCSc1nc(O)c(Cc2ccccc2)c(=O)[nH]1	-7	-8%	-1%
CC(C)C[C@@H](N)C(=O)O	.	.	7%
COC(=O)c1c(NC(=S)Nc2ccc(CC(=O)O)cc2)sc(C)c1C	-3	-26%	25µM*
Cc1ccc(S(=O)(=O)/C(C#N)=C/c2c(N3CCN(C)CC3)nc3c(C)cccn3c2=O)cc1	7	?	?
CCCCOc1ccc(C(=O)NC(=S)Nc2ccc(CN3CCOCC3)cc2)cc1	37	1%	-7%
C=CCNc1nc(N2CCCCC2)c(C#N)c2c1CN(Cc1ccccc1)CC2	31	.	?
CC1CCCCC1NC(=O)c1cc2ccccc2o1 (stereo unspecified)	15	-7%	-10%
Cc1onc(-c2ccccc2)c1C(=O)Nc1sc2c(c1C#N)CCC2	25	?	?
Cc1cc2cc(CNC(=O)c3ccc4c(c3)OCO4)ccc2[nH]1	?	20µM*	35µM*
CCC(CO)NCC(O)COCc1ccc2c(c1)OCO2 (stereo unspecified)	.	.	-8%
COc1cccc(CNC(=O)CCC2CCCN(C(=O)c3ccc(OC)o3)C2)c1 (stereo unspecified)	.	.	7.9µM*
CCN(CC)C(=O)Oc1ccc2ccccc2c1Br	.	.	-3%
SMILES	PNC assembly inh	HPGD inh	ALDH1A1 block
CS(=O)(=O)N1CCN(c2ccccc2NC(=O)c2cccs2)CC1	-12	-10%	10µM*
O=C(COc1cccc(F)c1)N[C@@H](Cc1ccccc1)c1nc2ccccc2[nH]1	-30	-5%	7%
C=CCOc1c(CNc2nccs2)cccc1OCC	?	-16%	2.5µM*
O=C(c1cccc([N+](=O)[O-])c1)N1CCOCC1	30	-2%	5%
O=C(/C=C/c1ccccc1)NC(NC(=S)Nc1ccc(Cl)cc1)C(Cl)(Cl)Cl (stereo unspecified)	?	-12%	2%
CC(=O)c1c(C(C)=O)c(C)n(-c2cccc([N+](=O)[O-])c2)c1C	-3	-15%	-7%
CCOC(=O)c1cc(C#N)c(=S)[nH]c1C	.	.	3.5µM*
CC(C)c1ccccc1NC(=O)COc1ccc(C(=O)NCCc2ccccc2)cc1	2	-5%	0%
CC1CCN(c2nc3ccccc3nc2C(C#N)S(=O)(=O)c2ccccc2)CC1 (stereo unspecified)	.	-7%	4%
Cc1ccc(NC(=O)CN2C(=O)N/C(=C/c3ccc(C)s3)C2=O)cc1	25	-16%	1%
O=C(CC1CCC1)NC(c1ccccc1)c1ccccc1	.	.	7%
COC(=O)c1ccc(CN2CCN(CC=C(C)C)C(CCO)C2)cc1 (stereo unspecified)	.	.	20µM*
COc1ccc(-c2cnn3c(N)c(S(=O)(=O)c4ccccc4)cnc23)cc1	13	20µM*	8%
CC(C)(C)C1CCC(=NNC(=O)CC(=O)NCc2ccccc2)CC1 (stereo unspecified)	3	-10%	-7%
O=[N+]([O-])c1ccc(Oc2ccc(/C=N/O)cc2)nc1	.	.	1%
COc1ccc2cc3cc(C(=O)Nc4ccc5c(c4)OCCO5)oc3nc2c1	-18	-6%	0%
Cc1ccc(Cl)c(OCC(=O)OCC(=O)NC2CCCc3ccccc32)c1 (stereo unspecified)	49	-11%	-6%
c1ccc(CC(Nc2ccccn2)c2ccccc2)cc1 (stereo unspecified)	.	.	-5%
C(=N\Nc1nn[nH]n1)/c1ccccc1	34	-6%	2%
COc1ccc(/C=C2/N=C(SC3CCOC3=O)N(c3cccc(OC)c3)C2=O)cc1 (stereo unspecified)	25	.	3.5µM*
CN(C)CCCNC(=O)c1cc2c3ccccc3n(C)c2s1	19	-25%	0%
COc1ccc(S(=O)(=O)N2CC(O)CC2C(=O)Nc2cccnc2)cc1 (stereo unspecified)	.	.	1%
COc1ccc(Cc2nn3c(-c4cc(OC)c(OC)c(OC)c4)nnc3s2)cc1	14	22µM*	11µM*
COc1ccc(CCCC(=O)O)c(C)c1	186	-2%	3%[13.5 µM]
COc1ccc(/C(C)=N\NS(C)(=O)=O)c(OC)c1	-84*	?	8%
SMILES	PNC assembly inh	HPGD inh	ALDH1A1 block
O=C(c1ccc(F)cc1)N1CCCCC(S(=O)(=O)c2ccccc2)C1=O (stereo unspecified)	?	-8%	?
CCCCCn1c(CN2CCN(c3cc(Cl)ccc3C)CC2)nc2c1c(=O)[nH]c(=O)n2C	-16	-12%	14µM*
COc1cc(C2NC(C(=O)O)CS2)ccc1OCc1ccccc1C#N (stereo unspecified)	-6	-17%	8.9µM*
CCOC(=O)c1sc(Nc2ccc(C)cc2C)nc1C	0	-21%	-18%
CC(C)N1C(=O)/C(=C\c2nc3ccccc3c(=O)[nH]2)c2ccccc21	42	-26%	13µM*
COc1ccc(Cn2nnnc2CN(Cc2cc3cccc(C)c3[nH]c2=O)C2CCCC2)cc1	28	-16%	?
O=C(CC(Cc1ccccc1)c1ccco1)NCc1ccco1 (stereo unspecified)	.	.	-4%
CNC(=O)[C@]1(C)C[C@H]1[C@H](NC(=O)[C@]1(C)C[C@H]1[C@H](NC(=O)[C@]1(C)C[C@H]1[C@H](NC(=O)[C@]1(C)C[C@H]1[C@H](NC(=O)OCc1ccccc1)c1ccccc1)c1ccccc1)c1ccccc1)c1ccccc1	.	-7%	-1%
O=C(NC1CC1)C1=C[C@H](c2ccc3c(c2)OCO3)C[C@H](OCc2ccc(CO)cc2)O1	.	.	-6%
COC(=O)N[C@H](CC(C)=O)c1ccccc1	-99*	-8%	5%
CCOc1nc(OCC)nc(N2CCC(C)CC2)n1	38	-3%	10µM*
CN1C(=O)c2cccc3c(S(=O)(=O)Nc4ccccn4)ccc1c23	-22	-19%	?
CCC(C)[C@H](NC(=O)N1CCC(C)CC1)C(=O)OC (stereo partly specified)	.	.	5%
CCCCCCOc1ccc(N2C(=O)CC(N3CCC(C(=O)OCC)CC3)C2=O)cc1 (stereo unspecified)	?	8%	?
CN(C)CCCc1c2ccccc2nc2ccc(Cl)cc12	.	-8%	5%[13.5 µM]
CCCOc1ccc(S(=O)(=O)NNC(=O)c2cc3ccccc3o2)cc1	22	-15%	?
